Reference: PubChem BioAssay (Tox21)
Results filed as inconclusive are left out. A call without a number means that no potency is given here. Values without a mark were called inactive. The source made the active and inactive calls. Calls come from the whole dose curve; as a rule, active = well fitted activation curve with a large enough effect in the repeat runs; inconclusive = weak or mixed curves; inactive = flat fitted curve, though single readings scatter.

experiment: A CellTox Green Cytotoxicity Assay to monitor cytotoxicity in HEK293 cells - 32 hour (AID 1224881); details: CellTox Green fluorescence; series mostly up to 76.8 µM; note: nearly all actives have a fitted effect of over 40% in size
Excerpt: National Center for Advancing Translational Sciences [NCATS]
NIH Chemical Genomics Center [NCGC]
U.S. Environmental Protection Agency [EPA]
National Institutes of Environmental Health Sciences [NIEHS]
National Toxicology Program [NTP]
Cell-based models are critical for drug discovery. Determining the natural cytotoxic effects resulting from test compounds is an essential research activity. A CellTox Green Cytotoxicity Assay to monitor cytotoxicity in real time of continues cell culture during 40 hours of the compound treatment was used to screen Tox21 10K library compounds in Hek293 cells. CellTox Green Cytotoxicity Assay is a nonlytic, homogeneous, biofluorescent method to measure cytotoxicity in cell culture after experimental manipulation. The assay system uses a proprietary asymmetric cyanine dye that is excluded from viable cells but preferentially stains the dead cell's DNA. […] Viable cells produce no appreciable increases in fluorescence. Therefore, the fluorescence signal produced by the binding interaction with dead cell DNA is proportional to cytotoxicity.
The mixture of Hek293 cell suspension and reagents were dispensed at 600cells/6 ul/well in 1536-well tissue culture treated black solid bottom plates using a Multidrop dispenser. After the assay plates were incubated at a 37 C/5% CO2 incubator for 5 hours, 23 nL of compounds dissolved in DMSO, positive and negative controls was transferred to the assay plate by a pintool work station. The plates were incubated at 37 C for 40 hours. The fluorescence intensity were measured at 0h, 8h, 16h, 24h, 32h and 40h time points using ViewLux plate reader during compound treatment.

Row | Structure (SMILES) | Potency | cytotoxicity increase
1 | COC(=O)[C@@H]1CC2=CC(=O)CC[C@]2(C)[C@@]23O[C@@H]2C[C@@]2(C)[C@@H](CC[C@@]24CCC(=O)O4)[C@H]13 | inactive | –
2 | CCCOCCOCCO | inactive | –
3 | Cc1oc(C)c(C(=O)Nc2ccccc2)c1C | inactive | –
4 | COc1cc2c(N3CCN(C(=O)Nc4ccc(OC(C)C)cc4)CC3)ncnc2cc1OCCCN1CCCCC1 | inactive | –
5 | CC(=O)Oc1ccc(C(=C2CCCCC2)c2ccc(OC(C)=O)cc2)cc1 | inactive | –
6 | CCC1(C)CC(=O)NC1=O (stereo not given) | inactive | –
7 | C=CC(C)=CCC=C(C)C | inactive | –
8 | CCOC(=O)c1ccccc1C | inactive | –
9 | O=C(C(=O)c1ccccc1)c1ccccc1 | inactive | –
10 | N#C/C(=C1/SC[C@@H](c2ccc(Cl)cc2Cl)S1)n1ccnc1 | inactive | –
11 | Cc1nccn1-c1ccc(Sc2cccc(C3(C(N)=O)CCOCC3)c2)cc1 | inactive | –
12 | CC(C)C(OC(=O)c1ccccc1)C(C)(C)COC(=O)c1ccccc1 (stereo not given) | inactive | –
13 | O=C(CCCN1CCC(O)(c2ccc(Br)cc2)CC1)c1ccc(F)cc1 | inactive | –
14 | C(=C\c1ccccc1)/CN1CCN(C(c2ccccc2)c2ccccc2)CC1 | inactive | –
15 | CC(C)CCCCCOC(=O)CCCCC(=O)OCCCCCC(C)C | inactive | –
16 | CC(C)=CC=O | inactive | –
17 | Brc1cc(-c2ccc(Br)c(Br)c2Br)cc(Br)c1Br | inactive | –
18 | Cc1cc2nc3ccc(=[N+](C)C)cc-3sc2cc1N | inactive | –
19 | CO[C@H]1O[C@H](CO)[C@@H](O)[C@H](O)[C@H]1O | inactive | –
20 | Cc1nc2ccccn2c(=O)c1CCN1CCC(C(=O)c2ccc(F)cc2)CC1 | inactive | –

Row | Structure (SMILES) | Potency | cytotoxicity increase
21 | C=CC(=O)NCOCC(C)C | inactive | –
22 | CC(=O)N(c1onc(C)c1C)S(=O)(=O)c1ccc(N)cc1 | inactive | –
23 | CCCCN(CCCC)C(=S)SSC(=S)N(CCCC)CCCC | inactive | –
24 | CCCCCCCC/C=C\CCCCCCCC(=O)OC(CO)CO | inactive | –
25 | CCC(=O)OC/C=C/c1ccccc1 | inactive | –
26 | NC(=O)N(O)[C@@H]1COc2cc(OCc3ccccc3)ccc21 | inactive | –
27 | Cc1ccnc2ccccc12 | inactive | –
28 | COC(=O)Nc1nc2ccc(C(=O)c3cccs3)cc2[nH]1 | inactive | –
29 | CCOC(=O)N1CCC(n2c(=O)[nH]c3cc(Cl)ccc32)CC1 | inactive | –
30 | Nc1c(I)cc(I)c(C(=O)N(CCC(=O)O)c2ccccc2)c1I | inactive | –
31 | CSc1ccc(Oc2ccc(S(N)(=O)=O)cc2CN(C)C)cc1C | inactive | –
32 | CC(C)(O)c1ccccc1CC[C@@H](SCC1(CC(=O)O)CC1)c1cccc(/C=C/c2ccc3ccc(Cl)cc3n2)c1 | inactive | –
33 | Nc1nc(Cl)nc2c1ncn2[C@@H]1O[C@H](CO)[C@@H](O)[C@@H]1F | inactive | –
34 | CC1CN(c2cc3c(cc2F)c(=O)c(C(=O)O)cn3-c2ccc(F)cc2F)CCN1 (stereo not given) | – | -2.92% [at 6.97 µM]
35 | N#C[C@@H]1C[C@@H]2C[C@@H]2N1C(=O)[C@@H](N)C12CC3CC(CC(O)(C3)C1)C2 | inactive | –
36 | COC(OC)(C(=O)c1ccccc1)c1ccccc1 | inactive | –
37 | CCc1cccc(N(C)C(N)=Nc2cccc3ccccc23)c1 | inactive | –
38 | NCC1CCCC(CN)C1 (stereo not given) | inactive | –
39 | CCCCCCOC(=O)CCCCCCCC(=O)OCCCCCC | inactive | –
40 | CC(=O)[C@H]1CC[C@H]2[C@@H]3C[C@H](C)C4=CC(=O)CC[C@]4(C)[C@H]3[C@@H](O)C[C@]12C | inactive | –
